{"source": "PubChem BioAssay (Tox21)", "note": "Results filed as inconclusive are left out. Values without a mark were called inactive. The call rests on the fitted dose curve; in most records, active means well fitted activation curve with a large enough effect in the signal ratio in the repeat runs (not every such curve was filed as active); inconclusive means weak or mixed curves; inactive means flat fitted curve, though single readings scatter; the % refers to the signal ratio. On the % scale 0 is the no-effect control and ±100 the full control effect."}
{"experiment": "qHTS assay to identify small molecule agonists of the TGF-beta/Smad signaling pathway (AID 1346859)", "settings": "SBE-bla HEK293T, TGF-beta/Smad beta-lactamase reporter, 5 h; series mostly up to 76.8 µM; activation: at the top concentration", "text": "U.S. Tox21 Program National Center for Advancing Translational Sciences [NCATS] NIH Chemical Genomics Center [NCGC] U.S. Environmental Protection Agency [EPA] National Institutes of Environmental Health Sciences [NIEHS] National Toxicology Program [NTP] U.S. Food and Drug Administration [FDA] Tox21 Assay Overview: Transforming growth factor beta (TGF-beta) superfamily consists of a large number of structurally related dimeric proteins that act as hormones or local mediators in regulating a wide range of biological functions. This superfamily includes TGF-betas themselves, the bone morphogenetic proteins (BMPs) and the activins. These ligands induce oligomerization of serine/threonine receptor kinases and phosphorylate the cytoplasmic signaling molecules of Smad protein family. CellSensor SBE-bla HEK 293T cell line (Life Technologies, Carlsbad, CA), responsive to TGF-beta was used to screen Tox21 10K compound library for identification of agonists/antagonists of the Smad signaling pathway. This cell line contains a beta-lactamase reporter gene under control of the Smad binding element (SBE) stably integrated into HEK 293T cells.\nTox21 Assay Protocol Summary: SBE-bla HEK 293T cells were dispensed at 4,000/well in 6 uL of assay medium into black wall/clear-bottom 1536-well plates using a Multidrop Combi (ThermoFisher Scientific, Waltham, MA) dispenser. After the assay plates were incubated at 37 C and 5% CO2 for an overnight, 23 nL of compounds dissolved in DMSO, positive controls or DMSO only was transferred to the assay plate by a Pintool station (Kalypsys, San Diego, CA). The assay plates were incubated at 37 C and 5% CO2 for 5 hr. One uL of LiveBLAzer B/G FRET substrate (Life Technologies) was added using a Flying Reagent Dispenser (Aurora Discovery, San Diego, CA) and the plates were incubated at room temperature for 2 hr. Fluorescence intensity (405 nm excitation, 460 nm and 530 nm emissions) was measured using an Envision plate reader (PerkinElmer, Shelton, CT)."}
{"smiles": "COc1ccnc(CS(=O)c2nc3ccc(OC(F)F)cc3[nH]2)c1OC", "note": "(stereo not given)", "activation": "0.167% [at 35.3 µM]"}
{"smiles": "Cc1cc(N)c2cc(NC(=O)Nc3ccc4nc(C)cc(N)c4c3)ccc2n1", "activation": "4.51% [at 35.3 µM]"}
{"smiles": "CN(C)c1ccc(C(c2ccccc2)c2ccc(N(C)C)cc2)cc1", "activation": "3.45%"}
{"smiles": "C/C=C/C=C/CO", "activation": "-4.77%"}
{"smiles": "CN(Cc1ccc(C(C)(C)C)cc1)Cc1cccc2ccccc12", "activation": "0.65% [at 35.3 µM]"}
{"smiles": "O=C(O)C1(C(=O)O)CCC1.[NH2-].[NH2-].[Pt+2]", "activation": "3.23% [at 35.3 µM]"}
{"smiles": "CC1=CCCC(C)(C)C12CCC(C)O2", "note": "(stereo not given)", "activation": "1.93%"}
{"smiles": "O=[N+]([O-])c1cccc(S(=O)(=O)O)c1", "activation": "0.977%"}
{"smiles": "CC(C)C[C@H]1C(=O)N2CCC[C@H]2[C@]2(O)O[C@](NC(=O)[C@@H]3C=C4c5cccc6[nH]c(Br)c(c56)C[C@H]4N(C)C3)(C(C)C)C(=O)N12", "activation": "-0.48% [at 35.3 µM]"}
{"smiles": "CCCCCCCC#N", "activation": "-0.262%"}
{"smiles": "O=S(c1cc(Cl)cc(Cl)c1O)c1cc(Cl)cc(Cl)c1O", "activation": "-0.0455% [at 35.3 µM]"}
{"smiles": "NC(N)=NCCC[C@H](N)C(=O)O", "activation": "2.75% [at 6.97 µM]"}
{"smiles": "CN(C)CCCN1c2ccccc2Sc2ccccc21", "activation": "1.39% [at 35.3 µM]"}
{"smiles": "CC1OC(=O)C(C)OC1=O", "note": "(stereo not given)", "activation": "-0.236%"}
{"smiles": "CCNc1cc(O)ccc1C", "activation": "-6.71%"}
{"smiles": "O=C(O)C(S)C(S)C(=O)O", "note": "(stereo not given)", "activation": "0.266% [at 35.3 µM]"}
{"smiles": "CCN(CC)c1ccc2c(-c3ccccc3C(=O)O)c3ccc(=[N+](CC)CC)cc-3oc2c1", "activation": "0.398%"}
{"smiles": "Cc1cccc(C)c1NC(=O)CN(CC(=O)O)CC(=O)O", "activation": "1.85% [at 35.3 µM]"}
{"smiles": "O=C(O)CC(=O)C(=O)O", "activation": "-0.885%"}
{"smiles": "O=C1[C@H]2CCCC[C@H]2C(=O)N1CCCCN1CCN(c2nsc3ccccc23)CC1", "activation": "-3.57% [at 35.3 µM]"}
{"smiles": "CCOC(=O)C1=C[C@]2(CC)CCCN3CCc4c(n1c1ccccc41)[C@@H]32", "activation": "9.62% [at 35.3 µM]"}
{"smiles": "Clc1ccc(Cn2c(CN3CCCC3)nc3ccccc32)cc1", "activation": "-1.72% [at 35.3 µM]"}
{"smiles": "C[C@@H]1C[C@H]2O[C@@]3(O[C@@H]2C(C)(C)O)[C@H](O)[C@@]2(C)[C@@H]4CC[C@H]5C(C)(C)[C@@H](O[C@@H]6OC[C@@H](O)[C@H](O)[C@H]6O)CC[C@@]56C[C@@]46CC[C@]2(C)[C@@H]13", "activation": "-1.14% [at 35.3 µM]"}
{"smiles": "O=[N+]([O-])c1ccc(NCCO)c(OCCO)c1", "activation": "-1.12%"}
{"smiles": "CCOC(=O)Cc1cccc2ccccc12", "activation": "0.779%"}
{"smiles": "O=C1c2ccccc2S(=O)(=O)N1CCCCN1CCN(c2ncccn2)CC1", "activation": "0.109% [at 35.3 µM]"}
{"smiles": "NCC(=O)O", "activation": "-0.809% [at 15.8 µM]"}
{"smiles": "CCCCc1ncc(/C=C(\\Cc2cccs2)C(=O)O)n1Cc1ccc(C(=O)O)cc1", "activation": "2.07% [at 35.3 µM]"}
{"smiles": "NCCCN1CCOCC1", "activation": "1.38%"}
{"smiles": "CCCC(=O)Nc1ccc(O)c(C(C)=O)c1", "activation": "-0.274% [at 35.3 µM]"}
{"smiles": "CC(C)O.CC(C)O.CCOC(=O)/C=C(\\C)O.CCOC(=O)/C=C(\\C)O.[Ti]", "activation": "1.31%"}
{"smiles": "CN1Cc2cc(C(=O)N3CCC(C4CCNCC4)CC3)ccc2NC(CC(=O)O)C1=O", "note": "(stereo not given)", "activation": "3.48% [at 35.3 µM]"}
{"smiles": "CC1(c2ccccc2)OC(C(=O)O)=CC1=O", "note": "(stereo not given)", "activation": "1.95% [at 35.3 µM]"}
{"smiles": "CCCCCCCCCCO[C@@H]1O[C@H](CO)[C@@H](O)[C@H](O)[C@H]1O", "activation": "1%"}
{"smiles": "CCN(CC)CCNc1ccc(CNC=O)c2sc3ccc(OC)cc3c(=O)c12", "activation": "11.3%"}
{"smiles": "NCC(=O)CCC(=O)O", "activation": "-1.26% [at 35.3 µM]"}
{"smiles": "C=C(C)C(=O)OCC", "activation": "1.04%"}
{"smiles": "O=C1C(O)=C(O)C(=O)C(O)=C1O", "activation": "-1.42% [at 35.3 µM]"}
{"smiles": "O=C(O)c1ccc(S(=O)(=O)O)cc1C(=O)O", "activation": "-1.38%"}
{"smiles": "Cc1c(N)cccc1[N+](=O)[O-]", "activation": "0.306%"}
